The campaign covered roughly 360,000 compounds. About 2,400 (0.67%) were called active. The sample holds actives, similar compounds and a random draw of the others, so the mix is not that of the screen.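 How the source made its calls: active means compounds whose normalised, plate-corrected inhibition of enzyme fluorescence in the single-dose primary screen is 50% or more; inactive means the rest.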
target: Fatty acid synthase (Homo sapiens) (UniProt P49327); assay: FAS thioesterase domain inhibitors, primary screen, biochemical, fluorescence intensity, uHTS (AID 602261); settings: recombinant FAS-TE, OMFH fluorogenic substrate, fluorescence endpoint; at 15 µM; stronger effect = higher value;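 further: 0% = DMSO with enzyme and 100% = substrate without enzyme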
Sequence (P49327 whole entry, looked up, the tested form may be a part): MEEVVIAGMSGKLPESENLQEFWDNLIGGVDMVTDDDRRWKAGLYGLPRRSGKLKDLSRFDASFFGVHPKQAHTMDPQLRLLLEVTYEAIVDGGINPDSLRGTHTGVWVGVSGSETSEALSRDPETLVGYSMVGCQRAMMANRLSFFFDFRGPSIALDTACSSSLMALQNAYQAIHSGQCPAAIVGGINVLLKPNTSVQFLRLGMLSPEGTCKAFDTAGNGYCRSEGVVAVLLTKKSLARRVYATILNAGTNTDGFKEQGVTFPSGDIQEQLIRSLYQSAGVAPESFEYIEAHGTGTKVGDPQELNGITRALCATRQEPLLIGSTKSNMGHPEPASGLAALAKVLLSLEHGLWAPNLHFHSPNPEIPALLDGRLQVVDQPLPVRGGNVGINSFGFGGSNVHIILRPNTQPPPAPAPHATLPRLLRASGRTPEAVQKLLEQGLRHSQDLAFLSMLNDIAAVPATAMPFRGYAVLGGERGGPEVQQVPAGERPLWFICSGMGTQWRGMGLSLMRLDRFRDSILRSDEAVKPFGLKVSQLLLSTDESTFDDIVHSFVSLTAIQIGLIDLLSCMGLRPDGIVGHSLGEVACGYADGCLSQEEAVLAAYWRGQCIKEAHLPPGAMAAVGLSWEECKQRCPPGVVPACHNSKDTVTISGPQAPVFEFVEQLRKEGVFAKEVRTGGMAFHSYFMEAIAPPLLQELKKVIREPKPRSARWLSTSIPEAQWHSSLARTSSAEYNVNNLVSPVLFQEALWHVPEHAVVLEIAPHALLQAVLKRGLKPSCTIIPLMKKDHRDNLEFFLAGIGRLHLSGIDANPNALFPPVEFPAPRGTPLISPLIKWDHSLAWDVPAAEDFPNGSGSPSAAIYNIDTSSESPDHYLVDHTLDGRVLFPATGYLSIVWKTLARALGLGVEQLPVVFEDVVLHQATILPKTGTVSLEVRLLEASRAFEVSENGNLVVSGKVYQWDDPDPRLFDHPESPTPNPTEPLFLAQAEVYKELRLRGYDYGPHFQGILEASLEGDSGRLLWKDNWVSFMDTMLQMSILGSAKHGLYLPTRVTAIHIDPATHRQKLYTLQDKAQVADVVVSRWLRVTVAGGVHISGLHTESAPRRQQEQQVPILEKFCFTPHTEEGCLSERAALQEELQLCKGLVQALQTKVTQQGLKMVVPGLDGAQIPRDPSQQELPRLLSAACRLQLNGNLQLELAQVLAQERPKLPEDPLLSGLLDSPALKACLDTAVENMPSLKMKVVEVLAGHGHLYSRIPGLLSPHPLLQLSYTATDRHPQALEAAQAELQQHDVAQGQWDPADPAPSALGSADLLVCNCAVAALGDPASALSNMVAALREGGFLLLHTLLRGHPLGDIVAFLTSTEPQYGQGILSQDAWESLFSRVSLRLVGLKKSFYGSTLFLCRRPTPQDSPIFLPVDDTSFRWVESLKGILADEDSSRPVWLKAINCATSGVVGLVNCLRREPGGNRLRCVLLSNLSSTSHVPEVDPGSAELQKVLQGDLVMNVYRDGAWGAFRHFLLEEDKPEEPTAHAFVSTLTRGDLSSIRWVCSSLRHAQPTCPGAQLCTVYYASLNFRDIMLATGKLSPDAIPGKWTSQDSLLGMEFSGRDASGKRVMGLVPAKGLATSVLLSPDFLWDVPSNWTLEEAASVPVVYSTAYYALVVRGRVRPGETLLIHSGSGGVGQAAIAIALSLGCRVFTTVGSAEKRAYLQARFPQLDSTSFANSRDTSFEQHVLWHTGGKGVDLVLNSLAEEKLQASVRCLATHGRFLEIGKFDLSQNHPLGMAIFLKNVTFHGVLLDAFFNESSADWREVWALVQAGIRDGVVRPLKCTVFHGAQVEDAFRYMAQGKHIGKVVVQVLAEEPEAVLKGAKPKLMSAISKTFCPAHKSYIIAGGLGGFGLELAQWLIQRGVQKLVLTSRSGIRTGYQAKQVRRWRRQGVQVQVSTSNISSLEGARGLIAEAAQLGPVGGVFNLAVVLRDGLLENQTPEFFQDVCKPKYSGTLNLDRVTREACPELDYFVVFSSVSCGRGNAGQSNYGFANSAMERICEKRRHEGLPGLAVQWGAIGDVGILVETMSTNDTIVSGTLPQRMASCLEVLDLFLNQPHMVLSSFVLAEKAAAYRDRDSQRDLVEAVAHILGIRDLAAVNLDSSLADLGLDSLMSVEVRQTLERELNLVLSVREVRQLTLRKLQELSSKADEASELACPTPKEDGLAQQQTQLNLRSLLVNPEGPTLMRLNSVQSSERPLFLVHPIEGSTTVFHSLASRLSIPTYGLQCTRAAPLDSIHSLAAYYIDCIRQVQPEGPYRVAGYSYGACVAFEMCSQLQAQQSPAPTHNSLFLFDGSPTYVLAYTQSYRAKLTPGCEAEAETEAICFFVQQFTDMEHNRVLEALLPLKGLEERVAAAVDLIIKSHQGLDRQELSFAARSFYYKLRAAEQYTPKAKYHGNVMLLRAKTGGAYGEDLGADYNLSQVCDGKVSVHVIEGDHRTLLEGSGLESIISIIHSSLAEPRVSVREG

Compound	inhibition
CCN(CCCNC(=O)CSc1cc(=O)n(C)c2cc(Cl)ccc12)Cc1ccccc1	1.5% (inactive)
COc1ccc(/C=C/C(=O)c2cc(Br)ccc(=O)c2O)cc1	6.9% (inactive)
O=C(Nc1ccc(N2C(=O)c3cccc4cccc(c34)C2=O)cc1)c1ccc(N2CCCCC2)c([N+](=O)[O-])c1	56.4% (active)
NS(=O)(=O)c1cccc(NC(=O)COC(=O)c2cc([N+](=O)[O-])ccc2N2CCCC2)c1	26.9% (inactive)
CCOC1=C2[C@@H](CN(S(=O)(=O)c3ccc(C)cc3)[C@H]2c2ccccc2F)[C@H]2C(=O)N(Cc3ccccc3)C(=O)[C@H]2C1	35.8% (inactive)
CC(C=Cc1ccccc1)=NNS(=O)(=O)c1ccc([N+](=O)[O-])cc1	58.3% (active)
CCOC(=O)c1ccc(-c2ccc3ncnc(N(C)Cc4sccc4C)c3c2)o1	26.5% (inactive)
CCOc1cc(/C=N/NC(=O)OC)ccc1OCCSc1ccc(Cl)cc1	-4.3% (inactive)
CCOc1ccc(Br)cc1S(=O)(=O)Nc1ccc(C(=O)OC(C)C(=O)N(C)c2ccccc2)cc1 (centres undefined)	53.8% (active)
COC1C(CO)OC(n2cnc3c(=S)nc(N)[nH]c32)C1O (centres undefined)	-3.8% (inactive)
Cc1ccc(N2C(=O)C3N=NN(CC(=O)N4N=C(c5cccc6ccccc56)CC4c4ccccc4)C3C2=O)cc1 (centres undefined)	83.2% (active)
O=C(NC(C(=O)NCCN1CCOCC1)C12CC3CC(CC(C3)C1)C2)C1CCCCC1 (centres undefined)	-6.3% (inactive)
O=C(/C=C/c1cccc([N+](=O)[O-])c1)OCC(=O)N1CCOCC1	-3.4% (inactive)
Cc1cccc(N2C(=O)C3C(c4ccccc4)OC4(C(=O)c5ccccc5C4=O)C3C2=O)c1 (centres undefined)	-2.5% (inactive)
S=c1[nH]c2ccccc2c2ccccc12	-0.9% (inactive)
COc1ccc(N2CCN(S(=O)(=O)c3cc(Br)cnc3N)CC2)cc1	-1.1% (inactive)
Cc1ccc(C2C(C#N)C(C#N)N3CCCN23)cc1 (centres undefined)	-18.8% (inactive)
CC1CCN(S(=O)(=O)c2ccc(NC(=O)C3CC(=O)N(c4ccccc4)C3)cc2)CC1 (centres undefined)	4.6% (inactive)
COc1ccccc1-n1cnc2cc(NS(=O)(=O)c3ccccc3)ccc21	0.1% (inactive)
CC1CCCCN1C(=O)CCS(=O)(=O)Cc1ccccc1 (centres undefined)	-4.6% (inactive)
CCN1CCN(c2nc(Nc3cc(OC)ccc3OC)nc(Nc3cc(OC)ccc3OC)n2)CC1	32.9% (inactive)
Cc1ccc(C)c(Cn2cnc3c(oc4ccccc43)c2=O)c1	16.6% (inactive)
COc1ccccc1-c1nc(C(F)(F)F)c(OC)o1	-1.4% (inactive)
COc1ccc(S(=O)(=O)N2CCOCC2)cc1NC(=O)c1ccc(OCC(C)C)c(OC)c1	27.8% (inactive)
O=C(NCCCCc1ccccc1)C1CC(c2ccc([N+](=O)[O-])cc2)=NO1 (centres undefined)	54.2% (active)
Cc1ccc(S(=O)(=O)Nc2ccc3c(c2)C(=O)N([C@H](C)CO)C[C@@H](C)[C@@H](CN(C)C(=O)Nc2cccc4ccccc24)O3)cc1	-2.7% (inactive)
Cc1ccc(S(=O)(=O)/N=C(/Nc2ccccn2)c2ccc(Cl)cc2)cc1	2.1% (inactive)

Compound	inhibition
Cc1nnsc1S(=O)(=O)Cc1ccccc1Cl	-6.8% (inactive)
Cc1noc(C)c1NC(=O)Nc1cccc2c1O[C@H](CN(C)C(=O)Nc1ccccc1)[C@@H](C)CN([C@H](C)CO)C2=O	55.4% (active)
CCN1C(=O)[C@H]2[C@@H](c3ccc(-c4ccc(OC)cc4)cc3)N[C@@](Cc3ccccc3)(C(=O)OC)[C@H]2C1=O	39.2% (inactive)
O=C(c1ccc(Oc2ccc(Cl)cc2)c([N+](=O)[O-])c1)N1CCCC1	-19.7% (inactive)
COCCn1c(SCC(=O)Nc2cc(Cl)ccc2OC)nc2c(c1=O)SC(C)C2 (centres undefined)	20.2% (inactive)
CN(C)c1ccc(/C=C/C(=O)c2ccc(C(C)(C)C)cc2)cc1[N+](=O)[O-]	74.2% (active)
COc1ccccc1C(=O)OCC(=O)Nc1cccc(S(=O)(=O)NC2=NCCCCC2)c1	-6.9% (inactive)
O=C(NCc1ccccc1)C1CCCN(c2nc3ccsc3c(=O)s2)C1 (centres undefined)	-1.5% (inactive)
COc1ccc(-c2cc(=O)oc3cc(OCC(=O)N(C)C4CCS(=O)(=O)C4)ccc23)cc1 (centres undefined)	-3.1% (inactive)
Cc1cccc([C@@H]2[C@@H]3C(=O)N(C)C(=O)[C@@H]3[C@@H]3C(=O)Nc4ccccc4C(=O)N23)c1	-6.8% (inactive)
O=C(N1CCCC1)C12CC3CC(C1)CC(C(=O)N1CCCC1)(C3)C2	-5.3% (inactive)
CC(=O)c1cnc(-c2ccccc2)s1	-1.4% (inactive)
O=C(Nc1ccccc1Cl)/C(Cl)=C(\Cl)S(=O)c1ccccc1 (centres undefined)	73.7% (active)
CCc1ccc([C@@H]2CC(=O)[C@@H]3CN(S(=O)(=O)c4ccc(C)cc4)[C@H](c4ccc(Cl)cc4)C[C@@H]3N2S(=O)(=O)c2ccc(C)cc2)cc1	12.7% (inactive)
O=C1OCCN1C(=O)[C@H]1[C@H](c2ccccc2)C(c2ccc(F)cc2)=NN1c1ccccc1	41.9% (inactive)
COc1ccc(NC2=CC(=S)NC(C)(C)C2)cc1	-11% (inactive)
COc1ccc([N+](=O)[O-])cc1NCC(=O)c1ccc(C)cc1	11.8% (inactive)
CCN1CCN(c2ccc([N+](=O)[O-])cc2C(=O)c2ccc(Cl)cc2)CC1	24.4% (inactive)
CC(C)c1ccc(C(=O)OC2CCOC2=O)cc1 (centres undefined)	-2.3% (inactive)
Cn1c(=O)[nH]c(=O)c2c1nc(NCCCn1ccnc1)n2Cc1cccc(Br)c1	-2.6% (inactive)
Cc1cccc(NC(=O)c2cc([N+](=O)[O-])ccc2N2CCN(C)CC2)c1	56.8% (active)
NS(=O)(=O)c1ccc(N=Cc2ccc(Br)s2)cc1	-8.2% (inactive)
CC(C)CN(C(=O)CSc1ncnc2sccc12)C1CCS(=O)(=O)C1 (centres undefined)	-7.9% (inactive)
Cc1ccccc1CN(c1ccc(C(=O)NCC2CCCO2)cc1)S(C)(=O)=O (centres undefined)	-11.4% (inactive)
CCOC(=O)CSc1nc(C)c(Oc2ccc(Cl)cc2Cl)c(=O)[nH]1	-5.3% (inactive)
COCCNc1nc2nonc2nc1N1CCCC1c1nccs1 (centres undefined)	-8.3% (inactive)
Cn1c(=O)n(C)c2cc(NS(=O)(=O)c3ccc(F)cc3)ccc21	-7.3% (inactive)

From PubChem BioAssay AID602261 (Sanford-Burnham Center for Chemical Genomics, 2012)
